# Bioassay records deposited in PubChem by several laboratories.
# Mot1-301 SUMO: SUMOylation pathway inhibition by Mot1-301 growth rescue; S. cerevisiae Mot1-301 growth rescue, ATP luminescence, 38.5C; percent above DMSO median, 100 means doubled; growth rescue, % at 18.8 µM; 1% of 320,000 active;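 active means every valid replicate shows activation above 250% relative to neutral control wells; inactive means the rest, any valid replicate at or below 250%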
# Bfl-1 A1 inh: inhibitors of the anti-apoptotic protein A1, read as caspase activation; 0.066% of 330,000 active; caspase activation, % (concentration not given with the values); MEF A1-2A-BIM cells, Caspase-Glo 3/7 luminescence, 3 h; percent of clofoctol response, vehicle zero;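 active means over half of replicate activation scores above 10%, or exactly half above 10 with the replicate mean above 10; inconclusive means replicate mean below 10 yet half the replicates above 10; inactive means over half of replicates below 10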
# AI-2 QS modul: modulators of Vibrio harveyi AI-2 quorum sensing system. Vibrio harveyi JMH597 AI-2 luminescence/OD600 ratio, 9 h; active compounds read low; strain lacks LuxN and CqsS sensors; 0 = neutral-control median. 0.4% of 300,000 active. activity change, % at 7.5 µM; in the data active means activity change below about -75%, passing the limit was not always enough; inconclusive means no clear call, values can overlap the other calls;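 further: luminescence divided by OD600 gain over 9 h not by final OD600 alone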
# aDG glyco act: alpha-DG glycosylation activation. AID 624168. Pro5-aDG cells, alpha-DG glycosylation AlphaScreen (IIH6); 0% Pro5, 100% B10-LARGE cell signal. 0.22% of 360,000 active. activation, % at 10 µM;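 active means activation of at least 8% versus controls, or a plate z-score of at least 8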;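 further: Pro5 are CHO cells carrying HIG-tagged alpha-DG that lacks glycosylation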
# ARNT-TACC3 inh: disrupts binding between human ARNT and TACC3; inhibition, % at 9.99 µM; Q9Y6A5; AlphaScreen His-ARNT PAS-B/GST-TACC3 binding, luminescence; TACC3 fragment carries E629A point mutation; 0.66% of 390,000 active; AID 623870;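 active means mean inhibition of replicates at least 50% and at least half of replicates each reaching 50%; inconclusive means half or more replicates reach 50% but mean below 50%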
# A number is an active result; . = inactive; ? = inconclusive; / = no result given; + = active, no number. In the library only some 1.8% were active in any assay of this set; here they are far more common.
SMILES,Mot1-301 SUMO,Bfl-1 A1 inh,AI-2 QS modul,aDG glyco act,ARNT-TACC3 inh
O=C(Nc1ccc(Oc2ccccc2)cc1)C1CCN(c2ncccn2)CC1,.,.,.,.,.
COC(=O)[C@]1(C)N[C@H](CN(C)C(C)=O)[C@@H]2C(=O)N(C)C(=O)[C@@H]21,/,/,/,.,.
CCOc1ccc(NC(=O)CSc2ccc(-c3ccccn3)nn2)cc1,.,.,.,.,26
Cc1ccc(-c2nc(NC(=O)c3nn(C)cc3[N+](=O)[O-])sc2C)cc1C,.,39,.,.,.
O=S(=O)(NC1CCN(Cc2ccccc2)CC1)c1ccc2ccccc2c1,321.5,.,.,.,.
COc1cc(SC)ccc1C(=O)N1CCCc2ccccc21,.,.,.,.,.
NS(=O)(=O)c1ccc(NC(=S)NC(=O)c2cccs2)cc1,.,.,.,.,.
O=C(c1ccccc1)N1CCN(C2CC3CCC2C3)CC1 (stereo unspecified),.,.,.,.,.
N=c1n(CC(=O)c2ccc(Br)cc2)c2ccccc2n1Cc1ccccc1,.,.,/,9.1,.
COc1ccccc1C#Cc1cnc2c(c1)C(=O)N([C@H](C)CO)C[C@H](C)[C@H](CN(C)C(=O)c1ccc3c(c1)OCO3)O2,/,/,/,/,.
Cc1csc(N/N=C/c2ccccn2)n1,.,.,.,.,59.0
Cc1cccc(-n2ccnc2CN2CCC(CO)(Cc3ccccc3)CC2)c1,643.1,.,.,.,.
COc1ccccc1CNC(=O)[C@H](NC(=O)C1CCN(C(=O)[C@@H](N)CCSC)CC1)C(C)C,.,.,.,.,.
CCCCNC(=O)c1ccc(Cn2c(=S)[nH]c3c([nH]c4ccc(OC)cc43)c2=O)cc1,.,50.9,.,.,.
CC(C)[C@H](NC(=O)N1c2ccccc2NC(=O)[C@@H]1C(C)C)C(=O)N[C@@H](C(=O)O)c1ccccc1,910.4,.,.,.,.
Cc1ccc(CNc2ccc3c(c2)ncn3C(C)(C)C)cc1,.,.,.,.,.
O=C(NC1CCN(Cc2ccccc2)CC1)c1ccccc1NS(=O)(=O)c1ccc(F)c(F)c1,/,/,/,.,.
COc1ccc(NC(=O)c2ccccc2NS(=O)(=O)c2ccc(C)cc2)c([N+](=O)[O-])c1,823,.,.,.,/
Cn1c(=N)n(CC(=O)c2ccc(Cl)c(Cl)c2)c2ccccc21,.,.,.,7.4,.
C[C@H]1CCCCO[C@@H](CN(C)S(=O)(=O)c2cn(C)cn2)[C@@H](C)CN([C@@H](C)CO)C(=O)c2cc(NS(=O)(=O)c3ccccc3)ccc2O1,/,/,/,/,.
Cc1[nH]c2ccccc2c1C(=O)COC(=O)c1ccc([N+](=O)[O-])s1,.,?,-128,.,.
CC(=O)Nc1ccc(S(=O)(=O)NNC(=O)C(=O)NNc2ccccn2)cc1,.,.,.,.,75
CCN=c1scc(C)n1/N=C/c1ccc(O)c(O)c1O,.,.,.,.,79.5
C[C@H](CO)N1C[C@H](C)[C@@H](CN(C)S(=O)(=O)c2ccc(F)cc2)Oc2ccc(NC(=O)Nc3ccccc3)cc2C1=O,.,.,/,.,.
Cn1c(-c2ccc3c(c2)OCO3)cnc1N,.,.,.,.,54
SMILES,Mot1-301 SUMO,Bfl-1 A1 inh,AI-2 QS modul,aDG glyco act,ARNT-TACC3 inh
NNC(=O)c1cc2ccccc2cc1O,.,.,.,.,.
Cc1cc(NS(=O)(=O)c2ccc(Nc3nc(-c4sc(N)nc4C)cs3)cc2)no1,.,.,.,.,62
COc1ccc(CCN(C)C(=O)c2cnc(C)cn2)cc1OC,.,.,.,.,+
Cn1cc(C(=O)NS(=O)(=O)Nc2ccc(Br)cc2)c2ccccc21,.,.,.,.,.
S=C(NN=Cc1ccccn1)N(Cc1ccccn1)Cc1ccccn1,/,/,/,.,58.7
Cc1cc2c(cc1S(=O)(=O)N1CCN(c3ccccc3F)CC1)OCC(=O)N2,.,.,.,.,15
CC(C)NC(=O)Nc1ccc2c(c1)CC(=O)N([C@@H](C)CO)C[C@@H](C)[C@@H](CN(C)Cc1ccc(Cl)c(Cl)c1)O2,/,/,/,/,.
Cc1cc(=O)[nH]c(N2CCCNCC2)n1,.,.,.,.,.
O=C(CCN1CCOCC1)N/N=C/c1cc(Br)cc(Br)c1O,.,.,.,.,70
CC(C)NC(=O)c1onc(CSc2ccccn2)c1C(=O)NC(C)C,.,.,.,.,.
COc1ccccc1OCC(=O)N/N=C/C=C/c1ccc([N+](=O)[O-])o1,.,.,-93.8,.,.
O=C(COc1nsnc1N1CCOCC1)N/N=C/c1ccccc1O,.,.,.,.,59
